High-throughput results deposited in PubChem by National Center for Advancing Translational Sciences (NCATS).
HP1b chromo inh – inhibitors of HP1-beta chromodomain binding to methylated histone tails; P83916; AlphaScreen HP1-beta / biotin-H3K9me3 peptide binding; Potency, µM (doses to about 114 µM), for the others: top-dose activity change, negative = inhibition, hits mostly inhibitors; 390,000 compounds, 0.56% hits; note: nearly all actives have a fitted effect of over 70% in size
Target sequence (P83916 whole entry, looked up): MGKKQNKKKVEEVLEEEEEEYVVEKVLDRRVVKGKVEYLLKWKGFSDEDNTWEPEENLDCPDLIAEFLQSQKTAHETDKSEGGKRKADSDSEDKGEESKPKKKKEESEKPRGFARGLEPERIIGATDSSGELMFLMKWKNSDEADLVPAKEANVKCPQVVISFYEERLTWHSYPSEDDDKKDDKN
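Compound inhibition of the preformed complex between 50 nM HP1-beta and 50 nM biotinylated H3K9me3 peptide was read by AlphaScreen. Buffer was PBS pH 7.4 with 0.01% Tween-20. Incubations ran 30 min at room temperature, with 10 ug/mL donor/acceptor beads.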
G9a block – inhibitors of human histone lysine methyltransferase G9a; G9a H3K9 monomethylation, AlphaScreen, 2 h; Potency, µM (titrated, usually from 102 µM), without a hit: top-dose activity, negative = inhibition, actives largely listed as inhibitors; 350,000 compounds, 8.8% hits; note: % is set by controls: 0 for no effect and ±100 for the full control effect; nearly all actives have a fitted effect of over 75% in size
Target sequence (Q96KQ7 913-1193 limits assumed): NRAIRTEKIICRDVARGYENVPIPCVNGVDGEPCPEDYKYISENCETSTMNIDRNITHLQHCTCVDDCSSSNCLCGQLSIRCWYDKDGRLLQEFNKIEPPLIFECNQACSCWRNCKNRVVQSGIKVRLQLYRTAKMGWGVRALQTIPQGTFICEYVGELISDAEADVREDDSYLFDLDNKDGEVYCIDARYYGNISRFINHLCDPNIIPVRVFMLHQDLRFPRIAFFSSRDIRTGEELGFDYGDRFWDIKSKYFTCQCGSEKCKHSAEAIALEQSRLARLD
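Step 1: enzyme (final 20 nM) with compound, 15 min RT. Step 2: substrate peptide 500 nM and SAM 20 uM, 2 h RT. Step 3: anti-H3K9me1 antibody and AlphaScreen beads, 10 min, then plate read.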
GLS inh – blocks human kidney-isoform glutaminase activity; GLS enzymatic activity, qHTS titration; Potency, µM (series often up to 45.5 µM), inactives show at the top dose activity change, negative = inhibition, hits mostly inhibitors; O94925; 410,000 compounds, 0.21% hits; AID 624170; note: % is set by controls: 0 for no effect and ±100 for the full control effect
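Compounds were pin-transferred onto hKGA, after which L-glutamine (1 mM solution) and a detection mix of glutamate oxidase, HRP and Amplex Red were added. Initial and 30 min RT fluorescence reads were collected.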
BAZ2B block – BAZ2B (human) inhibition | Q9UIF8 | AlphaScreen BAZ2B-H3K14Ac peptide displacement | Potency, µM (series often up to 114 µM), for the others: at the highest dose activity change, negative = inhibition, actives largely listed as inhibitors | 360,000 compounds, 4.4% hits | AID 504333; note: % is set by controls: 0 for no effect and ±100 for the full control effect; nearly all actives have a fitted effect of over 60% in size
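AlphaScreen luminescence quantifies BAZ2B engagement of H3K14Ac peptide; the protein and biotinylated peptide are both at 50 nM final, buffer PBS pH 7.4 with 0.01% Tween-20, all steps at room temperature.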
JMJD2A Tudor – blocks the human JMJD2A Tudor domain; Potency, µM (top dose mostly 114 µM), for the others: at the highest dose activity change, negative = inhibition, actives largely listed as inhibitors; AlphaScreen JMJD2A-Tudor / H3K4me3 peptide binding; AID 504339; 390,000 compounds, 4.4% hits; note: % is set by controls: 0 for no effect and ±100 for the full control effect; nearly all actives have a fitted effect of over 50% in size
* marks the source's active call; other numbers are inactive results; [ ] = remark or other dose. Sampled rows, rich in hits. Any-hit rate of the full collection: about 10%. Calls come from the whole dose curve; as a rule, active = well fitted curve in the direction sought with a large enough effect; inconclusive = small, poorly fitted or top-dose-only effect, or another doubt; inactive = no such curve, though single readings can be large; an effect the other way counts as inactive or inconclusive. Potency is the fitted concentration of half-maximal effect.

Screening Cc1cc(NC(=O)CSc2ccc3nnc(-c4ccc(F)cc4)n3n2)no1 returned HP1b chromo inh -2%, G9a block 79µM*, GLS inh -2%, BAZ2B block -21% and JMJD2A Tudor -9%.
For CC(OC(=O)CCCN=C1NS(=O)(=O)c2ccccc21)C(=O)N(C)c1ccccc1 (stereo not given) the results were HP1b chromo inh 27%, G9a block 40µM*, GLS inh 7%, BAZ2B block 13% and JMJD2A Tudor 0%.
COc1ccc(NC(=O)C(c2ccccn2)N(C(C)=O)c2ccc(C)cc2)cc1 (stereo not given) was read as HP1b chromo inh 34%, G9a block -19%, GLS inh -12%, BAZ2B block 2% and JMJD2A Tudor -5%.
Screening O=[N+]([O-])c1cc(Cc2ccccc2)cc(C=Nc2ccc(N3CCOCC3)cc2)c1O returned HP1b chromo inh inconclusive, G9a block -14%[59 µM], GLS inh inconclusive, BAZ2B block 40µM* and JMJD2A Tudor 56µM*.
`CC(=O)NS(=O)(=O)c1ccc(NC(=O)/C=C/c2ccc(C)o2)cc1` gave HP1b chromo inh inconclusive, G9a block 22µM*, GLS inh -5%, BAZ2B block -20% and JMJD2A Tudor 35µM*.
Screening CC[C@H](C)NC(=O)c1ccc(Cn2c(=S)[nH]c3c([nH]c4ccc(OC)cc43)c2=O)cc1 returned HP1b chromo inh -1%, G9a block 56µM*, GLS inh 1%, BAZ2B block 71µM* and JMJD2A Tudor inconclusive.
`Cc1ccccc1Oc1nc2ccccn2c(=O)c1/C=C(\C#N)C(=O)Nc1c(C)n(C)n(-c2ccccc2)c1=O` gave HP1b chromo inh 11%, G9a block -9%, GLS inh -2%, BAZ2B block -9% and JMJD2A Tudor -3%.
For COc1cc(/C=C2\C(=N)N3N=C(S(C)(=O)=O)SC3=NC2=O)ccc1OC(=O)c1ccco1 the results were HP1b chromo inh -12%[57 µM], G9a block 45µM*, GLS inh 5%, BAZ2B block 50µM* and JMJD2A Tudor inconclusive.
COc1ccc(OC)c(CCNC(=O)c2ccc3c(=O)[nH]c4c(C(=O)NC(C)C)sc(=S)n4c3c2)c1 was read as HP1b chromo inh inconclusive, GLS inh inconclusive, BAZ2B block 40µM* and JMJD2A Tudor 56µM*.
Screening Cc1ccc(S(=O)(=O)Nc2cc3c(cc2N2CCOCC2)n(C)c(=O)c(=O)n3C)cc1 returned HP1b chromo inh 52%, G9a block inconclusive, GLS inh 0%, BAZ2B block -22% and JMJD2A Tudor -2%.
For Cc1ccc(C)c(S(=O)(=O)N2C(=S)NC(=O)C2CC(C)C)c1 (stereo not given) the results were HP1b chromo inh 48%, G9a block inconclusive, GLS inh 19%, BAZ2B block -38% and JMJD2A Tudor 0%.
Screening Cc1ccc(S(=O)(=O)SCCCSS(=O)(=O)c2ccc(C)cc2)cc1 returned HP1b chromo inh 7.1µM*, GLS inh 15% and JMJD2A Tudor 2.8µM*.
C/C=C/C(=O)Nc1ccccc1Br was read as HP1b chromo inh 11%, G9a block -10%[12.7 µM], GLS inh 0%, BAZ2B block -6% and JMJD2A Tudor -7%.
For Clc1ccccc1CSc1nnc(-c2ccncc2)o1 the results were HP1b chromo inh 33%, G9a block 47%, GLS inh -4%, BAZ2B block -2% and JMJD2A Tudor -11%.
`C/C(=N\NC(=O)c1cc(O)cc(O)c1)c1ccc(NC(=O)Cc2ccccc2)cc1` gave HP1b chromo inh 32µM*, G9a block 8.9µM*, GLS inh 34%, BAZ2B block 8.9µM* and JMJD2A Tudor 14µM*.
`COc1ccccc1CN(Cc1cc2cc3c(cc2[nH]c1=O)OCCO3)Cc1nnnn1Cc1ccco1` gave HP1b chromo inh -25%, G9a block inconclusive, GLS inh inconclusive, BAZ2B block inconclusive and JMJD2A Tudor 35µM*.
`O=C(NNc1c(Cl)cccc1Cl)c1sccc1Cl` gave HP1b chromo inh 72%, G9a block 13µM*, GLS inh -19%, BAZ2B block -14% and JMJD2A Tudor -9%.
`C=CCn1c(CNS(=O)(=O)c2ccc(F)cc2)n[nH]c1=S` gave HP1b chromo inh 51%, G9a block 23%[12.7 µM], GLS inh -6%, BAZ2B block -3% and JMJD2A Tudor 13µM*.
`COc1cccc(-c2csc(NC(=O)Oc3ccccc3)n2)c1` gave HP1b chromo inh inconclusive, G9a block -2%, GLS inh -5%, BAZ2B block inconclusive and JMJD2A Tudor 89µM*.
O=c1cc(-c2ccccc2Cl)oc2cc(O)cc(O)c12 was read as HP1b chromo inh 22%, G9a block 45µM*, GLS inh 11%, BAZ2B block -23% and JMJD2A Tudor -18%.
Screening CCOC(=O)CC(=O)CSc1ccc2nnc(-c3ccc(F)cc3)n2n1 returned HP1b chromo inh 28%, G9a block -6%, GLS inh -3%, BAZ2B block 6% and JMJD2A Tudor -3%.
COc1ccccc1Nc1nc(-c2sc(NC(=O)CC(C)C)nc2C)cs1 was read as HP1b chromo inh -17%, G9a block inconclusive, GLS inh 11%, BAZ2B block -16% and JMJD2A Tudor inconclusive.
Screening O=C1C=CC(=O)N1c1ccc(Nc2ccccc2)cc1 returned HP1b chromo inh inconclusive, GLS inh 33% and JMJD2A Tudor 50µM*.
Screening FC(F)(F)c1ccccc1NC(=S)Nc1cccc2cnccc12 returned HP1b chromo inh inconclusive, G9a block 35µM*, GLS inh 0%, BAZ2B block inconclusive and JMJD2A Tudor -28%.
COc1ccc(OCCCN2CCCCCC2)cc1 was read as HP1b chromo inh 15%, G9a block 15%[2.33 µM], GLS inh -2%, BAZ2B block -36% and JMJD2A Tudor inconclusive.
